# Data taken from PubChem BioAssay (NCATS).
# Inconclusive results are not listed. Where a call stands in place of a potency, no number is given. The source made the active and inactive calls. Calls come from the whole dose curve; as a rule, active = well fitted curve in the direction sought with a large enough effect; inconclusive = small, poorly fitted or top-dose-only effect, or another doubt; inactive = no such curve, though single readings can be large; an effect the other way counts as inactive or inconclusive.
# Target: Tumor susceptibility gene 101 protein (Homo sapiens) (UniProt Q99816)
# Assay: qHTS Assay for Iinhibitors of HIV-1 Budding by Blocking the Interaction of PTAP/TSG101: Hit Validation (AID 651600); note: nearly all actives have a fitted effect of over 70% in size; note: potency is the fitted concentration of half-maximal effect
# Conditions: PTAP peptide/TSG101 UEV interaction, biochemical assay; series mostly up to 57.5 µM
# Outline: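 Displacement of a FITC-labeled PTAP-motif peptide (50 nM) from the Tsg101 binding domain (10 uM) was monitored by fluorescence polarization after a 20 min room-temperature incubation.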
# Chain of Tumor susceptibility gene 101 protein (Homo sapiens) (Q99816 whole entry, looked up): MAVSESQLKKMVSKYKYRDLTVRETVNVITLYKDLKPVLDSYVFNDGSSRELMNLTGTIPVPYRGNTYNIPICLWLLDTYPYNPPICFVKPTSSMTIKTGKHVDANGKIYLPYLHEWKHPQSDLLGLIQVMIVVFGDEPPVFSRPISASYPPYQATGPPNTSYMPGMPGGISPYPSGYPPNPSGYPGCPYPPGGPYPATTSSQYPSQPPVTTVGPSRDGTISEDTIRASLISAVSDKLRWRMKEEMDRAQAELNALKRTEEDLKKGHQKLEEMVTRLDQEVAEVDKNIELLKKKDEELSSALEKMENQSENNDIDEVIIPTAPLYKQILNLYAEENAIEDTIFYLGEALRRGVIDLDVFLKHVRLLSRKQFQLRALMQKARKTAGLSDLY
row,SMILES,Potency
1,Cc1ccc(CSc2nnc3c(n2)OC2(Nc4ccccc4-3)C(=O)Nc3ccc(F)cc32)cc1 (stereo unspecified),inactive
2,O=C(C1=C(O)C(=O)N(c2nccs2)C1c1ccccc1)c1cc2ccccc2o1 (stereo unspecified),5.17 µM (active)
3,CCOC(=O)N1CCN(c2nc3ccccc3nc2C(C#N)S(=O)(=O)c2ccc(C)cc2)CC1 (stereo unspecified),inactive
4,Cc1ccc(C2C=C(c3ccccc3)Nc3nc(NS(C)(=O)=O)nn32)cc1 (stereo unspecified),inactive
5,OC(CN1CCN(c2ccccn2)CC1)Cn1c2ccccc2c2ccccc21 (stereo unspecified),inactive
6,Nc1c(C(=O)C2CC2)sc2nc(-c3ccccc3)cc(C(F)(F)F)c12,inactive
7,CN(C)CCNc1ccc2ncn3c4ccc(O)cc4c(=O)c1c23,8.19 µM (active)
8,O=C(NCc1cccc(F)c1)c1cccc2c1C(=O)c1ccc(N3CCC(Cc4ccccc4)CC3)cc1S2(=O)=O,10.3 µM (active)
9,CC(=O)c1ccc(N2C(=O)C3C(C2=O)C(C(=O)c2ccc(Cl)cc2)N2CCCC32)cc1 (stereo unspecified),inactive
10,CC1(C)CC(=O)C2=C(C1)OC(N)=C(C#N)[C@@H]2c1ccccc1[N+](=O)[O-],inactive
11,CC(=O)n1c(C=Nc2ccc(Cl)cc2)c(O)c2ccccc21,16.3 µM (active)
12,CCN(CC)S(=O)(=O)c1ccc(C(=O)OCCN2C(=O)c3cccc4c(N5CCOCC5)ccc(c34)C2=O)cc1,4.11 µM (active)
13,Cn1cc(/C=C(\C#N)C(=O)Nc2ccccc2O)c2ccccc21,inactive
14,COc1ccccc1N1C(C)=CC(=C(C#N)c2nc3ccccc3s2)C=C1C,25.9 µM (active)
15,CCOC(=O)c1c(C)oc2c1c(CN1CCN(C(=O)OCC)CC1)c(O)c1ccccc12,inactive
16,C=CCOc1ccc(C2OC34CCCCC3C(C#N)(C#N)C2(C#N)C(=N)O4)cc1 (stereo unspecified),25.9 µM (active)
17,COc1ccc(C(=O)c2sc3nc(C)cc(-c4cccs4)c3c2N)cc1,inactive
18,C/C(N)=C(/C#N)C(=O)CSc1ncnc2ccccc12,inactive
19,COc1ccc(N(C(=O)c2snc(C(N)=O)c2N)C(C(=O)NC2CCCC2)c2ccc3ncccc3c2)cc1 (stereo unspecified),inactive
20,S=C(NCc1ccccc1)Nc1cccc(Cl)c1,inactive

# Test system: not listed separately
# Assay: qHTS for Inhibitors of Ubiquitin-specific Protease USP2a Using CHOP2 as the Reporter: K633 Counterscreen (AID 652168)
# Conditions: No-enzyme DiUb K48 IQF substrate fluorescence interference, kinetic; series mostly up to 57.5 µM
# Outline: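 Cell-free interference counterscreen without USP2a: compounds pinned into enzyme-free buffer (20 mM Tris pH 8, 2 mM beta-mercaptoethanol, 0.05% Chaps), then DiUb K48-4IQF substrate added (100 nM stock); fluorescence read kinetically, Ex 525/Em 598.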
row,SMILES,outcome
1,Cc1cccc(S(=O)(=O)Nc2cnccc2C(=O)Nc2nc(-c3ccccc3)cs2)c1,inactive
2,CN(Cc1nccs1)S(=O)(=O)c1ccc(Nc2nc(-c3ccccc3)cs2)cc1,inactive
3,Cc1ccc(S(=O)(=O)Nc2cnccc2C(=O)Nc2nc(-c3ccccc3F)cs2)cc1,inactive
4,Cc1ccc(-c2cc(C(=O)Nc3ccc([N+](=O)[O-])cc3)c3ccccc3n2)cc1C,inactive
5,CC(=O)Nc1ccc(NC(=O)c2cc(-c3ccc(C)c(C)c3)nc3ccccc23)cc1,inactive
6,CC(=O)Nc1ncc(S(=O)(=O)Nc2cnccc2C(=O)Nc2nc(-c3ccccc3)cs2)s1,inactive
7,Cc1ccc(S(=O)(=O)Nc2cnccc2C(=O)Nc2cccc3ccccc23)cc1,inactive
8,COc1cccc(-c2csc(NC(=O)c3ccncc3NS(=O)(=O)c3ccc(C)cc3)n2)c1,inactive
9,Cc1ccc(-c2cc(C(=O)Nc3ccc(S(N)(=O)=O)cc3)c3cccc(C)c3n2)cc1C,inactive
10,O=C(Nc1nc(-c2ccccc2)cs1)c1ccncc1NS(=O)(=O)c1ccc(-c2ccccc2)cc1,inactive
11,CC(C)(C)NC(=O)N1CCC(C(=O)Nc2ccc([S+](=O)([O-])Nc3nccs3)cc2)CC1,inactive
12,O=C(Nc1nc(-c2ccccc2)cs1)c1ccncc1NS(=O)(=O)c1ccccc1,inactive
13,Cc1ccc(-c2csc(Nc3ccc(S(=O)(=O)Nc4nccs4)cc3)n2)cc1C,inactive
14,COc1ccc(C(=O)Nc2nc(-c3ccccc3)cs2)c(NS(=O)(=O)c2ccc(C)cc2)c1,inactive
15,Cc1ccc(-c2cc(C(=O)Nc3ccc(C(F)(F)F)cc3)c3ccccc3n2)cc1C,inactive
16,Cc1ccc(C(=O)Nc2ccc(S(=O)(=O)Nc3nccs3)cc2)cc1C,inactive
